# Laboratory results: PubChem BioAssay AID624117 (National Center for Advancing Translational Sciences (NCATS), 2012)
# Records with an inconclusive call do not appear. Unmarked numbers belong to inactive results. Calls of active or inactive are those of the source. Calls come from the whole dose curve; as a rule, active = well fitted curve in the direction sought with a large enough effect; inconclusive = small, poorly fitted or top-dose-only effect, or another doubt; inactive = no such curve, though single readings can be large or run the other way.
# Experiment: qHTS Assay for Rab9 Promoter Activators: Hit Validation Using Renilla Luciferase Read-Out; for activation (negative = inhibition): % of control where 0% means no effect
# Conditions: Huh7 NPC1 promoter Renilla luciferase reporter, 24 h; series mostly up to 76.9 µM; activation (negative = inhibition): at the top concentration
# In short: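 Huh7 cells stably carrying NPC promoter-luciferase, 1,500 cells/well, exposed to compound for 24 h at 37 deg C. Luminescence read 10 min after […] addition; validation of firefly-read primary hits.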
# Potency is the fitted concentration of half-maximal effect.
Structure (SMILES),activation (negative = inhibition) [%],Potency
CN(C)/C=N/c1c(C#N)cnn1-c1nc2ccccc2s1,-3.73,–
Cc1ccc2c(c1)sc1nc(=O)n(-c3ccccc3)c(=O)n12,-17.1,–
Cc1nc2sc(C(=O)OC(C)C)c(N)c2c(C)c1C,-0.581,–
O=C(O)C1=CC[C@@H](c2ccc(Cl)cc2)N(S(=O)(=O)c2ccc(Cl)cc2)[C@H]1c1ccccc1,1.45,–
CCC(=O)NC(=S)Nc1ccc(N2CCOCC2)cc1,-0.702,–
COc1ccc(-c2csc(Nc3ncccn3)n2)cc1C,-0.405,–
CC1CC(C)CN(CC(=O)N2CCOCC2)C1 (centres undefined),-13.3,–
CCN(CC)S(=O)(=O)c1ccc(NCc2ccccn2)nc1,-1.71,–
O=C(Nc1ccc(-c2nc3cccnc3s2)cc1)c1ccc(Cl)nc1,-1.72,–
N#C/C(=N\Nc1ccc(Cl)cc1)C(=N)N1CCCCC1,-5.18,–
COC(=O)c1sccc1NC(=S)OC,-7.79,–
NC(=O)COC(=O)c1ccc2noc(-c3ccccc3)c2c1,-10.5,–
O=CN1CCN(C(=O)c2ccccc2Cl)CC1,-4.72,–
CC(=O)Nc1ccc(NC(=O)COc2ncnc3ccccc23)cc1,5.67,–
O=C(c1cc2cc([N+](=O)[O-])ccc2oc1=O)n1cccn1,-1.56,–
CC(=O)c1c(C)[nH]c(C(=O)Nc2cccc(S(=O)(=O)N(C)C)c2)c1C,–,26 µM (active)
COc1ccccc1NC(=S)NCc1ccc(Cl)cc1,1.13,–
CCCCn1c(Nc2ccc(OC)cc2)nc2ccccc21,-1.27,–
Cc1nc(-c2ccccn2)sc1C(=O)Nc1ccc(F)cc1F,-5.7,–
COCCNC(=O)C1CCC(CNS(=O)(=O)c2ccc(F)cc2)CC1 (centres undefined),-8.21,–

Structure (SMILES),activation (negative = inhibition) [%],Potency
Cc1ccc(NC(=O)COC(=O)C2C3CC4OC(=O)C2C4C3)cc1Cl (centres undefined),-7.4,–
CCc1cc(C(=O)Nc2ccccc2)cs1,-21.9,–
O=C(CCNC(=O)c1ccc(Br)o1)NCc1ccc(Cl)cc1,-2.1,–
COc1ccc(-n2c(N)c(C(=O)NCc3ccco3)sc2=S)cc1,-2.97,–
CCCCc1cc(=O)oc2cc(OCC(=O)N3CCOCC3)ccc12,-1.07,–
CC1CCc2sc(C(=O)NNC(=S)NC3CC3)cc2C1 (centres undefined),-43.9,–
Cc1ccc2nc(NC(=O)CCn3cccc3)sc2c1,-34.5,–
O=C(CSc1nnc(-c2ccccn2)o1)Nc1ccccc1Cl,-3.21,–
O=C(C[N+]1(CC#Cc2ccccc2)CCCCC1)c1ccccc1,5.82,–
CC(=O)Nc1ccc(-c2csc(Nc3ncccn3)n2)cc1,-9.77,–
COc1ccc(C2(CNC(=O)/C=C/c3ccco3)CCCC2)cc1OC,2.65,–
CC(=O)NC(=S)Nc1ccc2oc(-c3cc(F)c(F)cc3Cl)nc2c1,0.138,–
O=C(CSc1nccn1Cc1ccco1)Nc1ccccc1F,10.3,–
CCOC(=O)c1csc(COc2ccc(OC)cc2)n1,-4.37,–
Cc1ccccc1NC(=O)CSc1ccc(-c2cccnc2)nn1,-0.363,–
O=C(CSc1nnc(-c2ccc([N+](=O)[O-])cc2)o1)Nc1ccccn1,-4.19,–
CCCC(C)NC(=O)c1ccc(OCc2ccc(Cl)cc2)c(OC)c1 (centres undefined),-10.1,–
CC1CCCN(C(=S)Nc2ccc(Nc3ccccc3)cc2)C1 (centres undefined),11.8,–
COc1ccc2oc(=O)c(C(=O)NC(C)c3ccccc3)cc2c1 (centres undefined),25.8,–
